# Test results: PubChem BioAssay AID1879 (The Scripps Research Institute Molecular Screening Center, 2009)
# This is one part of the list. Calls of active or inactive are those of the source. Rule as the data show it: active = inhibition above about 13%; inactive = the rest.
# Test system: SARS coronavirus 3C-like protease (3CLpro)
# Test: confirmation of SARS coronavirus 3C-like protease inhibitors, retest, confirmation, biochemical (AID 1879)
# Conditions: QFRET protease activity assay, at 6 µM, stronger effect = higher value
row,Structure (SMILES),inhibition
1,O=C1C(=O)N(CC2COc3ccccc3O2)c2ccccc21 (stereo not given),23.1% (active)
2,O=C(c1cc(=O)c2ccccc2o1)N1CCN(c2ccccc2)CC1,12.2% (inactive)
3,COC(=O)COc1cccc2c(=O)n(CC(=O)NCc3ccccc3)ccc12,5.39% (inactive)
4,CN1CCN(CC(=O)Nc2cccc([N+](=O)[O-])c2)CC1,1.01% (inactive)
5,Cc1ccc(OCC(=O)Nc2ccc(C(=O)O)cc2NC(=O)COc2ccc(C)c(C)c2)cc1C,8.89% (inactive)
6,CCC(C)(C)NC(=O)C(c1ccc(O)cc1)N(C(=O)Cn1nnc2ccccc21)c1ccc(NC(C)=O)cc1 (stereo not given),25.6% (active)
7,C=C(C)COc1ccc(-c2n[nH]c(C)c2-c2ccccc2)c(O)c1,5.95% (inactive)
8,Cc1ccc(C(=O)NCCN2CCOCC2)cc1C,0.81% (inactive)
9,CC(=O)c1cc(-c2ccccc2)[nH]c1N1CCCC1,22.5% (active)
10,Cc1cccc2c1N(CCOc1ccccc1)C(=O)C2=O,19.1% (active)
11,O=Cc1cn(Cc2ccccc2)nc1-c1cccnc1,47.9% (active)
12,C[C@@]12C(=O)N(c3cccc(Br)c3)C(=O)N1[C@H](c1ccc(Cl)cc1)[C@@H]1C(=O)N(C3CCCCC3)C(=O)[C@@H]12,15.9% (active)
13,CC(C)c1ccc(N(C(=O)c2ccco2)C(C(=O)NC2CCCC2)c2cccnc2)cc1 (stereo not given),47.8% (active)
14,Cc1cccc(C(=O)Nc2nnc(Cc3c[nH]c4ccccc34)s2)c1,5.81% (inactive)
15,CCCCNC(=O)N(O)C1N(/N=C/c2ccc(N(C)C)cc2)C(=S)SC1(C)C (stereo not given),-0.44% (inactive)
